# AmpC detergent = inhibitors of E. coli AmpC beta-lactamase with detergent. AmpC hydrolysis of nitrocefin, absorbance 480 nm, 0.01% Triton. Potency, µM (doses to about 114 µM), inactives show at the highest dose activity change, negative = inhibition, usual class: inhibitors. hit rate 0.041% among 370,000. AID 485294;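 note: 0% = no-compound wells and -100% = no-enzyme wells; nearly all actives have a fitted effect of over 25% in size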
# Target sequence (P00811 whole entry, looked up): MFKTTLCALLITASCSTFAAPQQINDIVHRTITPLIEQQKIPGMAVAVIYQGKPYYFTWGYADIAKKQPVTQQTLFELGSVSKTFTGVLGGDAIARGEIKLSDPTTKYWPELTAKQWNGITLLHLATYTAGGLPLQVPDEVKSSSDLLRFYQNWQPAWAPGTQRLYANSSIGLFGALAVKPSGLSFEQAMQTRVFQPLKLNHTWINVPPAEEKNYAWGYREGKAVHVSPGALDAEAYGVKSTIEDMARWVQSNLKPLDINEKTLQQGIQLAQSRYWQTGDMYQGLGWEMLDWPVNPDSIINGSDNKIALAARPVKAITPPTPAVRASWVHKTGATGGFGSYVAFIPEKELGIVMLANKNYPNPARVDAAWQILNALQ
#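 20 mM phosphate pH 7.0 + 0.01% (detergent screen) or 0.0001% Triton X-100; 5.3 nM AmpC reagent; cpd preinc 15 min RT; nitrocefin (800 uM stock) to start; A480 q20 s × 4 min; Activity was normalised to no-enzyme and no-compound control wells.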
# AMA1-RON2 inh = inhibitors of Plasmodium falciparum AMA1-RON2 interaction; Potency, µM (top dose mostly 58.2 µM), for the others: at the highest dose activity change, negative = inhibition, most hits filed as inhibitors; AlphaScreen AMA1-biotinylated RON2 peptide binding; hit rate 0.2% among 360,000; AID 720542;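 note: 0% = vehicle wells and -100% = peptide control; nearly all actives have a fitted effect of over 45% in size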
#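 AMA1 (3D7) with his tag at 25 nM final met compounds first, then biotinylated RON2 peptide at 25 nM; detection used donor plus acceptor beads, 10 µg/mL apiece, read by AlphaScreen after 30 min at room temperature.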
# FMDV antiviral = foot and mouth disease virus antiviral activity. FMDV antiviral cell-based qHTS. Potency, µM (top dose mostly 57.9 µM), inactives show at the highest dose activity change, negative = inhibition, actives largely listed as inhibitors. hit rate 1.2% among 410,000. AID 1159524; calls by dose curve; tested in HEK293T cells; note: read-out not given here; nearly all actives have a fitted effect of over 45% in size
# AmpC inh no detg = inhibitors of E. coli AmpC beta-lactamase without detergent; AmpC nitrocefin hydrolysis, absorbance 480 nm, 0.0001% Triton; Potency, µM (titrated, usually from 57.1 µM), for inactives: at the highest dose activity change, negative = inhibition, actives largely listed as inhibitors; hit rate 0.52% among 330,000;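 note: plate controls were no compound for no effect and no enzyme for full effect; nearly all actives have a fitted effect of over 20% in size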
#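 AmpC (5.3 nM in the dispensed reagent) in 20 mM phosphate pH 7.0 with 0.01% (detergent screen) or 0.0001% Triton X-100 was preincubated with compounds for 15 min at room temperature. Nitrocefin was then added from an 800 uM solution, and hydrolysis was followed at 480 nm.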
# Sm TGR block = blocks Schistosoma mansoni thioredoxin glutathione reductase; Potency, µM (top dose mostly 114 µM), for inactives: top-dose activity change, negative = inhibition, most hits filed as inhibitors; Q962Y6; purified TGR, DTNB reduction, TNB absorbance 405 nm; hit rate 3% among 360,000; note: nearly all actives have a fitted effect of over 60% in size
#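 First, TGR (20 nM dispensed) and NADPH were mixed with compound. Second, a 15 min room-temperature incubation followed. Third, further NADPH and then DTNB were added to start the reaction. Finally, TNB absorbance was monitored kinetically.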
# Active calls of the source: *; ? = inconclusive; nt = not tested or not shown; ! = not confirmed by another sample; [ ] = remark or other dose. Only some compounds are listed: those with a hit (about 4.1% of all), similar ones and a draw of the others. Unless noted, calls come from the whole dose curve; as a rule, active = well fitted curve in the direction sought with a large enough effect; inconclusive = small, poorly fitted or top-dose-only effect, or another doubt; inactive = no such curve, though single readings can be large; an effect the other way counts as inactive or inconclusive. Unless noted, % is set by controls: 0 for no effect and ±100 for the full control effect; potency is the fitted concentration of half-maximal effect.
SMILES,AmpC detergent,AMA1-RON2 inh,FMDV antiviral,AmpC inh no detg,Sm TGR block
O=C(COC(=O)c1ccc(O)cc1)Nc1cccc(S(=O)(=O)NC2=NCCCCC2)c1,-8.8%,-5.2%,58.9%,-36.6%,-11.5%
Oc1c(C(c2ccccc2Cl)N2CCCC2)ccc2cccnc12 (stereo not given),2.6%,-16.0%,?,-31.6%,?
CC(O)c1nc(C(C)O)n(CC(=O)c2ccccc2)n1 (stereo not given),-0.7%,-2.1%,-16.3%,-18.7%,44.7µM*
COc1cccc(CC2(CO)CCCN(Cc3ccccc3-c3ccco3)C2)c1 (stereo not given),5.2%,-20.7%,-29.6%,9.8%,50.1µM*
COc1ccc(CCN2C(=O)CC(Sc3ncccc3C(=O)O)C2=O)cc1OC (stereo not given),?,-0.1%,-10.6%,-2.0%,11.2µM*
Cc1ccc(N2C(=O)[C@@H]3C(c4cccnc4)=NO[C@@H]3C2=O)cc1,-8.0%,-1.6%,-9.8%,-13.4%,7.94µM*
Cc1ccc(Cl)cc1NC(=O)Nc1cccs1,0.1%,-1.2%,4.1%,14.1µM*,-4.6%
COc1ccc(CNC(=O)c2cc3ccccn3n2)cc1OC,0.9%,nt,-17.0%,nt,11.2%
CCCN(N=Nc1cccc([N+](=O)[O-])c1)c1cccc([N+](=O)[O-])c1,0.0%,-9.8%,nt,-30.0%,50.1µM*
COCCn1nnnc1C(c1ccc(O)c(OC)c1)N1CCc2ccccc2C1 (stereo not given),5.6%,-2.2%,-21.1%,-21.8%,0.355µM*
CC(C)Cn1c(-c2ccco2)csc1=Nc1cccnc1,6.7%,-25.2%,-17.0%,-36.1%,56.2µM*
CCOC(=O)C1CCCN(c2c(NCCN(CC)c3ccccc3)c(=O)c2=O)C1 (stereo not given),3.4%,-2.8%,4.0%,22.4µM*,18.1%
COc1cccc(CN2C(=O)C(C)N(C(=O)c3c(F)cccc3F)c3ccccc32)c1 (stereo not given),4.6%,-7.8%,28.2µM*,-5.8%,-24.4%
C#CCN(C[C@@H]1[C@@H](OC(=O)NCc2ccco2)[C@@H](OC(=O)NCc2ccco2)Cn2c(=O)ccc(=O)n21)S(=O)(=O)c1ccc(C)cc1,nt,-0.7%,6.31µM*,nt,nt
CC1=C(O)C(=O)C=C2C1=CC=C1C2(C)CCC2(C)C3CC(C)(C(=O)O)CCC3(C)CCC12C (stereo not given),nt,?,-10.9%,nt,nt
O=C(/C=C/c1ccc([N+](=O)[O-])cc1)c1ccccc(=O)c1O,nt,44.4%,12.6µM*,nt,nt
NS(=O)(=O)c1ccc(-c2ccc(C=C3C(=O)NC(=S)NC3=O)o2)cc1,-11.6%,nt,nt,-34.8%,2.24µM*
COc1ccc(C(C)=O)cc1COC(=O)c1cccnc1SC,8.4%,8.0%,2.5%,2.9%,3.16µM*
O=S(=O)(c1cnc(Cl)c(Br)c1)N1CCc2ccccc21,10.1%,-5.9%,-17.4%,-20.2%,17.8µM*
COc1ccc(CNS(=O)(=O)c2cc3c(cc2C)n(C)c(=O)c(=O)n3C)cc1,1.1%,nt,-9.7%,nt,-3.5%
CCOC(=O)c1ccc(NC(=O)Cn2nnc(-c3ccccc3F)n2)cc1,-1.8%,11.0%[11.6 µM],0.0%,35.5µM*,-21.6%
COc1cc(NC(=O)C2CC(c3c(F)cccc3Cl)=NO2)cc(OC)c1OC (stereo not given),-12.4%,-7.6%,25.1µM*,11.7%,-13.9%
COc1ccc(C2CC(c3cccc(Cl)c3)n3nc(N)nc3N2)cc1 (stereo not given),?,29.7%,-24.1%,0.891µM*,-1.1%
O=C1CSC(=S)N1N=Cc1c(O)ccc2ccccc12,nt,20.2%,-27.6%,nt,nt
CCOc1ccc(-c2n[nH]c3c2C(c2cccs2)N(c2ccc(Br)cc2)C3=O)cc1 (stereo not given),-2.2%,nt,?,nt,-7.3%
SMILES,AmpC detergent,AMA1-RON2 inh,FMDV antiviral,AmpC inh no detg,Sm TGR block
CCCN1C(=O)c2cc(C(=O)Nc3ccc(OC)c(OC)c3)ccc2C1Nc1ccc(OC)c(OC)c1 (stereo not given),0.7%,-21.0%,-19.6%,154.1%,-25.8%
COc1ccc(CN(C(=O)Nc2cc(C)ccc2C)C2CCN(C(C)=O)CC2)cc1,-2.7%,nt,-6.5%,nt,0.1%
COC(=O)c1ccc(NC(=O)CCS(=O)(=O)c2ccc(Br)s2)cc1,?,6.4%,-27.5%,-36.9%,-29.2%
Cc1cc(C)c2c(=O)n(CC(=O)N3CCC(Cc4ccccc4)CC3)sc2n1,?,nt,nt,-12.0%,-32.1%
CC1=C(C(=O)Nc2cccnc2)C(c2cccc(Br)c2)n2nc(SCc3ccccc3)nc2N1 (stereo not given),-2.2%,nt,-7.9%,nt,-16.2%
O=C1CCC/C(=N/Nc2ccc(Cl)cc2)C1,-4.6%,23.5%,7.8%,-17.2%[11.4 µM],12.6µM*
Cc1ccccc1-n1nc2c(c1NC(=O)c1cc3ccccc3o1)CS(=O)(=O)C2,-14.6%,2.3%,-11.6%,-39.0%,-18.8%
NN/C(=C\[N+](=O)[O-])Nc1ccc(Cl)cc1,1.0%,12.9%,14.0%,-51.9%,2.82µM*
CCOC(=O)[C@]12Cc3c(cc(OC)c(OC)c3OC)[C@H]1N(C1CCCCC1)C(=O)c1cc(OC)ccc12,nt,-6.4%,12.6µM*,nt,nt
CCC(C)NC(=O)c1ccccc1NC(=O)C1CCN(S(=O)(=O)Cc2ccccc2)CC1 (stereo not given),-6.8%,nt,-8.8%,nt,-2.0%
COC(=O)/C(=C/c1cn(C(C)=O)c2ccccc12)[N+](=O)[O-],2.8%,2.8%,-28.0%,-16.9%,3.55µM*
COc1ccccc1OCCSc1nc2ccccc2n1CC(=O)N1CCOCC1,-5.3%,nt,31.2%,nt,-8.0%
COc1ccc(-n2c(CNC(=O)c3ccc(OC)cc3OC)nnc2SC)cc1,nt,nt,7.6%,nt,nt
COc1ccccc1N1CCN(C(=O)C2CCN(S(=O)(=O)c3cccs3)CC2)CC1,14.8%,nt,14.7%,nt,-3.7%
COc1ccccc1N1CCN(C(=O)c2oc3ccccc3c2NC(=O)C(C)Oc2ccccc2)CC1 (stereo not given),4.0%,nt,-1.9%,nt,7.2%
CCc1ccc(NC(=O)c2cnc(N3CCN(c4ccccn4)CC3)c3ccccc23)cc1,-7.2%,?,11.2µM*,-38.5%,6.4%
CNC(=S)Nc1ccc(Cc2ccncc2)cc1,-5.8%,1.7%,4.0%,-19.7%,39.8µM*
O=C(O)C1Nc2c(C(F)(F)F)ccc(Cl)c2C2C=CCC12 (stereo not given),-14.5%,-0.3%,-26.0%,-23.8%,?
O=C(/C=C/c1ccccc1Cl)c1ccccc(=O)c1O,-0.9%,59.7%,?,?,4.47µM*
CCc1ccc(OCC(=O)N(Cc2ccco2)Cc2ccco2)cc1,19.6%,nt,-12.3%,nt,-2.3%
COc1cc(C2CC(=O)Nc3c2c(=O)[nH]c2nc4ccccc4n32)ccc1O (stereo not given),2.7%,nt,2.2%,nt,1.1%
C=CCOc1c(Br)cc(C2C3=C(CCCC3=O)N(C)C3=C2C(=O)CCC3)cc1OCC,-7.7%,12.9%,33.4%,150.4%,3.2%

# Source: PubChem (National Center for Advancing Translational Sciences (NCATS))
